# Reference: ChEMBL document CHEMBL3988442, “University of Dundee, Small-Polar-MMV Screening Library” (2021)
# For some assays here: Potency and affinity values are given separately.
# Tests used:
# Parameters in all cases: scale not given: direction of the effect not stated beside the values
# [1] = biological target: Protein translocase subunit SecA (Escherichia coli (strain K12)) (UniProt P10408); assay: Assay to Identify E. coli SecA ATPase Inhibitors; assay type: functional; conditions: 30 µM
# Protein translocase subunit SecA (Escherichia coli (strain K12)), sequence (P10408 whole entry): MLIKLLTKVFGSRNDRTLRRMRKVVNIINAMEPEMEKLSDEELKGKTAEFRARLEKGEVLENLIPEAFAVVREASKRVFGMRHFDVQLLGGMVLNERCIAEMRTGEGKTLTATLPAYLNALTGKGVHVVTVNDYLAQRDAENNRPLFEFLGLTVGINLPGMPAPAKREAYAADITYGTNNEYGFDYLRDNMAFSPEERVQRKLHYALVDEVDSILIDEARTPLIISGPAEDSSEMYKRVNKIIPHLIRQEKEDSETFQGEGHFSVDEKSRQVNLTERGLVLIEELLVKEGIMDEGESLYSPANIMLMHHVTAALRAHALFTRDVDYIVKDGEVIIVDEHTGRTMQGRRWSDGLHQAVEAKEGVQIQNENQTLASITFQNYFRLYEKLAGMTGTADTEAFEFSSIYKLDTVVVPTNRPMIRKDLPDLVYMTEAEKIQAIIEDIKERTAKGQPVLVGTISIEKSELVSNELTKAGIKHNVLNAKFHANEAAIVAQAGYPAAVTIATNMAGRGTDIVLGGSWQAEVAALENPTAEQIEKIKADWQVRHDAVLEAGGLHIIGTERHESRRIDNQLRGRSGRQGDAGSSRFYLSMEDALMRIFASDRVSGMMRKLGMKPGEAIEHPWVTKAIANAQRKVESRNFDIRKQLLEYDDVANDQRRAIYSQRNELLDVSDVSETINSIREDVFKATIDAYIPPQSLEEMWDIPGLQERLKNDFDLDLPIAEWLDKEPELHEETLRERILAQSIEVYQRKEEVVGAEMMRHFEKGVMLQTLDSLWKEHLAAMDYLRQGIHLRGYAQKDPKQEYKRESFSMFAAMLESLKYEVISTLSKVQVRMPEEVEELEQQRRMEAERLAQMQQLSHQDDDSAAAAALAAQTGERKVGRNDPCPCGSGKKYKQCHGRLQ
# [2] = biological target: T1, Ubiquitin-activating enzyme e1, putative (Leishmania donovani (strain BPK282A1)) (UniProt E9BSI1); assay: Leishmania donovani Ubiquitin Activating Enzyme (LdE1); assay type: functional; conditions: 30 µM
# T1 sequence (whole entry): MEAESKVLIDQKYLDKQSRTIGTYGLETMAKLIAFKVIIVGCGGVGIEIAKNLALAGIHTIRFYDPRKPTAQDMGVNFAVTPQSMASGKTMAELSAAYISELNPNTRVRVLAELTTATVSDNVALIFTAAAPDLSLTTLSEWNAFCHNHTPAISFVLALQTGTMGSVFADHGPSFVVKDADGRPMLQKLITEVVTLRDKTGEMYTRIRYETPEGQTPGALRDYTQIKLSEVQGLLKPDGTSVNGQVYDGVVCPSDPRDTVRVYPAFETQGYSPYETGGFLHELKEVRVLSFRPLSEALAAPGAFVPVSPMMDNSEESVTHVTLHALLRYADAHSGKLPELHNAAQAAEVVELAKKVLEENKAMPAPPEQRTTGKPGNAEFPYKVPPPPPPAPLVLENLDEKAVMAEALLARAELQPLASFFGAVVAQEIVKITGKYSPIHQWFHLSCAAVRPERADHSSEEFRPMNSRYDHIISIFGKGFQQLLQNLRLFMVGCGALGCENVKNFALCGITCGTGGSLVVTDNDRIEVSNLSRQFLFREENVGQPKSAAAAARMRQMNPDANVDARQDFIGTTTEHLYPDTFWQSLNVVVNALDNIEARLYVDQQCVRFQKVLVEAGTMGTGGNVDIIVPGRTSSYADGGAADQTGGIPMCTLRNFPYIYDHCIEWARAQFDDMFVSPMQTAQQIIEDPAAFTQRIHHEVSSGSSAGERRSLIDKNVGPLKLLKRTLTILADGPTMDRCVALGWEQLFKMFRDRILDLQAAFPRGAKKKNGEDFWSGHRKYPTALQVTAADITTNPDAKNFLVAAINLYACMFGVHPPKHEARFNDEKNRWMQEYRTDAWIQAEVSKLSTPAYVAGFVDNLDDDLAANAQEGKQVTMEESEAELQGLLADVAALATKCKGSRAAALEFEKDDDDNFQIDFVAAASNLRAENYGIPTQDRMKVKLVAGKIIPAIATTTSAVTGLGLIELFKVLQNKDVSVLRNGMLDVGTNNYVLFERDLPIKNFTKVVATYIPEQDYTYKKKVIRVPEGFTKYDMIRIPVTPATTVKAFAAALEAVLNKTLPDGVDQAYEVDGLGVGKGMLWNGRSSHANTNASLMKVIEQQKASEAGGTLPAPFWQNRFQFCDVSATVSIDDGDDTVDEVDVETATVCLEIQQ
# [3] = biological target: Sialic acid-binding Ig-like lectin 9 (Homo sapiens) (UniProt Q9Y336); assay: Hs-Siglec9 ALPHAscreen SOP 20170721; conditions: 10 µM
# Sialic acid-binding Ig-like lectin 9 (Homo sapiens), sequence (Q9Y336 whole entry): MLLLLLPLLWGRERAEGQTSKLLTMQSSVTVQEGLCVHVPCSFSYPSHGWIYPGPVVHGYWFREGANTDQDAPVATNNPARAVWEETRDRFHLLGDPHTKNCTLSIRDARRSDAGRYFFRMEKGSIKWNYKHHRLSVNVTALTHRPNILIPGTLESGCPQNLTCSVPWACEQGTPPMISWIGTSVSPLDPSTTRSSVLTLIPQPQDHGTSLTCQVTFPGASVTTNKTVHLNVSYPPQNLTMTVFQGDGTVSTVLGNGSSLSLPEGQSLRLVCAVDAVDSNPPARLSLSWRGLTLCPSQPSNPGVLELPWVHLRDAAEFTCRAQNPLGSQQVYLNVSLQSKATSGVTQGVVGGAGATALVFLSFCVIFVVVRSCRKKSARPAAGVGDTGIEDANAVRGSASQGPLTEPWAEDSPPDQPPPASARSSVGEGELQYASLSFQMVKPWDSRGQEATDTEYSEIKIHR
# Trypanosoma cruzi = assay: Trypanosoma cruzi phosphomannomutase and mannose-1-phosphate guanylyltransferase assay; assay type: functional; conditions: 10 µM
# [4] = biological target: T2, Arginase-2, mitochondrial (Homo sapiens) (UniProt P78540); assay: in vitro enzyme assay to detect the production of urea directly proportional to the activity of Arginase II; assay type: functional; conditions: 33.3 µM; note: in the data most compounds retested in dose-response had high values
# T2 sequence (whole entry): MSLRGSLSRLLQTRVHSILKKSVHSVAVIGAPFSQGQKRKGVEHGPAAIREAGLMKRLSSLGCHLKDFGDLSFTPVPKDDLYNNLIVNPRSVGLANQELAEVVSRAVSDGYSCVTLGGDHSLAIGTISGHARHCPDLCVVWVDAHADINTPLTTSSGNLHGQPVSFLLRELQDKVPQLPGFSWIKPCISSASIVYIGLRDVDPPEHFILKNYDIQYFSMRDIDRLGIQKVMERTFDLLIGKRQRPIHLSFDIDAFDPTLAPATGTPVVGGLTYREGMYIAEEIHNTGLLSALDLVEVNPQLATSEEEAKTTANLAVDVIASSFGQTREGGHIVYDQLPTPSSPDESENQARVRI
# [5] = biological target: T3, Proteasome subunit beta (Trypanosoma cruzi) (UniProt O96673); assay: Trypanosoma cruzi proteasome chymotrypsin-like activity (TcProtChymo) assay.; note: in the data most compounds retested in dose-response had high values; assay type: functional; conditions: 9.37 µM
# T3 sequence (whole entry): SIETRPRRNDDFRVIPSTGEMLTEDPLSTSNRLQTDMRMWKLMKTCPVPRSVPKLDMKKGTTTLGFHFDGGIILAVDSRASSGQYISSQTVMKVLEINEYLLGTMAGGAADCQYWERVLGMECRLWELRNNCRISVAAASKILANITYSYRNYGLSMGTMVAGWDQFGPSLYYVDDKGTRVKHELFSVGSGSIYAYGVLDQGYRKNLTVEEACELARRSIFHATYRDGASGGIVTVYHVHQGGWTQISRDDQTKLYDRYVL
# Homo sapiens = organism: Homo sapiens; assay: To identify inhibition of the IFN signalling (Jak-Stat) pathway via expression of an eGFP reporter gene under the control of an IFN-stimulated response element (ISRE) containing MxA promoter.; assay type: functional; conditions: 30 µM
# [6] = biological target: T4, Tyrosyl-tRNA synthetase, putative (Trypanosoma cruzi (strain CL Brener)) (UniProt Q4DSP6); assay: Trypanosoma cruzi tyrosyl tRNA synthetase (TcYRS) _High Tyrosine SOP; assay type: functional; conditions: 30 µM; note: in the data most compounds retested in dose-response had high values
# T4 sequence (whole entry): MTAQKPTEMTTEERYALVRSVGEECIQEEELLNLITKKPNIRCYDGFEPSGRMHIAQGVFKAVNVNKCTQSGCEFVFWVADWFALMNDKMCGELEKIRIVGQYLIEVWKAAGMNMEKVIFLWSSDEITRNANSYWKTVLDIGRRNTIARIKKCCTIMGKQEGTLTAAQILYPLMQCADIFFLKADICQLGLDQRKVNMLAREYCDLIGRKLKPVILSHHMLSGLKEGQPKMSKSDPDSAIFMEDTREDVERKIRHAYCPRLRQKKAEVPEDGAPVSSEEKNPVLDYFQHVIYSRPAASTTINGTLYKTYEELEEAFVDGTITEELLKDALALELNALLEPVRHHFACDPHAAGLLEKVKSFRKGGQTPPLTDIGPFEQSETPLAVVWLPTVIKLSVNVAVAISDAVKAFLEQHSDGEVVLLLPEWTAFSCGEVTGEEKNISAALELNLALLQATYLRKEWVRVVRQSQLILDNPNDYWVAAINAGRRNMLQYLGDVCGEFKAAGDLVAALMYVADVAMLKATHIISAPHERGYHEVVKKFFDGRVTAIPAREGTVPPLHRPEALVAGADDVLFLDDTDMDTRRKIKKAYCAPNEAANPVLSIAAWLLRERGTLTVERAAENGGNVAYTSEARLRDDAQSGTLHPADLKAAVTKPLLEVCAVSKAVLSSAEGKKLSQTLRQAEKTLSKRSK
# [7] = biological target: T4, Tyrosyl-tRNA synthetase, putative (Trypanosoma cruzi (strain CL Brener)); assay: Trypanosoma cruzi tyrosyl tRNA synthetase (TcYRS) SOP; assay type: functional; conditions: 30 µM
# [8] = biological target: Chromo domain-containing protein 1 (Saccharomyces cerevisiae (strain ATCC 204508 / S288c) (Baker's yeast)) (UniProt P32657); assay: ScCHD-1 Enzyme Inhibition Assay; assay type: functional; conditions: 30 µM; note: in the data most compounds retested in dose-response had high values
# Chromo domain-containing protein 1 (Saccharomyces cerevisiae (strain ATCC 204508 / S288c) (Baker's yeast)), sequence (P32657 whole entry, the tested form may be a part): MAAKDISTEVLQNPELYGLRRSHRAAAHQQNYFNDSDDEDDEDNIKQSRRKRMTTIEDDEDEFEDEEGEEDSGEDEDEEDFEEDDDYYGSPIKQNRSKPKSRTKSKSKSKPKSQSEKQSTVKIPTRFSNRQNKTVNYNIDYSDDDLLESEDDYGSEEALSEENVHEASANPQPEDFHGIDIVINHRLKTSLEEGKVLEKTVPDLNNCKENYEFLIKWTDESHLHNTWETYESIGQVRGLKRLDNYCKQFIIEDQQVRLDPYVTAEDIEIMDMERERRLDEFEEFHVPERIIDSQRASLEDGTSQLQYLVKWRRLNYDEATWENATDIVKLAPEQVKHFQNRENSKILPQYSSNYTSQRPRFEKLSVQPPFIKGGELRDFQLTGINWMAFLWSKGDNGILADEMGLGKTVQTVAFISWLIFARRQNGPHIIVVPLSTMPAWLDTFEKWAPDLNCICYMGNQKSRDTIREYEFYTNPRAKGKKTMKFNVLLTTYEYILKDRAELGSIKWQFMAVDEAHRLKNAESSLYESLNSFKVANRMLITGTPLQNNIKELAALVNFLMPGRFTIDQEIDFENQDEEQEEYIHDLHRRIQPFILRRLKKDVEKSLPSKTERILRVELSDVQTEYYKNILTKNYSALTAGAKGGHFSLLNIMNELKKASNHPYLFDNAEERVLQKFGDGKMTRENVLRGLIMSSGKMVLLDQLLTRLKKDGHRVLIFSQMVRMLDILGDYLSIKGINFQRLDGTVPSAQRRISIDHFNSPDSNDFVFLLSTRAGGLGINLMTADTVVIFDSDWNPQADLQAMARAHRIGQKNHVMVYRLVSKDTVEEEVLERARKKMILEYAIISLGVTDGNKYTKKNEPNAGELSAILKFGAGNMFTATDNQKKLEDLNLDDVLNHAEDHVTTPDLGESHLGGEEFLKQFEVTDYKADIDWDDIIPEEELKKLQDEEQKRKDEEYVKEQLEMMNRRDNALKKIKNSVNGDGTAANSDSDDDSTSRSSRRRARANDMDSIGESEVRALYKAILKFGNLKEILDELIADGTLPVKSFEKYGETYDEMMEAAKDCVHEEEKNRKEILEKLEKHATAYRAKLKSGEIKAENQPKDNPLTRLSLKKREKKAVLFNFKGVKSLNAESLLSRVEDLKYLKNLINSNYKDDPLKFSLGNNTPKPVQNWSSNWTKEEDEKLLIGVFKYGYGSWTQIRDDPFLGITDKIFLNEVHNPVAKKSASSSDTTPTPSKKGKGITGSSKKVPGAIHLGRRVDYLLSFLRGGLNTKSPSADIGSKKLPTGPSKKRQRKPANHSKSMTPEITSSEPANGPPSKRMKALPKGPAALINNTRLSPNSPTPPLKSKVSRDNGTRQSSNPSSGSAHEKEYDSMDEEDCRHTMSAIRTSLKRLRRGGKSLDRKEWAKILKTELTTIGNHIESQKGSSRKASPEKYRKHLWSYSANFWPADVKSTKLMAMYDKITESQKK
Structure (SMILES),Percent Effect [1] [%],Percent Effect [2] [%],Percent Effect [3] [%],Percent Effect (Trypanosoma cruzi) [%],Percent Effect [4] [%],Percent Effect [5] [%],Percent Effect (Homo sapiens) [%],Percent Effect [6] [%],Percent Effect [7] [%],Percent Effect [8] [%]
O=C1CCC2(CCCN(CCc3ccccc3)C2)N1Cc1cccnc1 (stereo not given),-0.897,22.1,-2.1,-2.44,2.28,18.8,4.75,12.6,10,-8.73
COc1ccc(C[C@H]2CN(C(=O)CN(C)C)CC[C@H]2OC)cc1,-1.58,14.3,1.4,0.563,0,-4.21,5.12,-8.7,10,-0.592
CCCn1nc2c(cc1=O)CN(CC(=O)Nc1nnc(C)s1)CC2,-7.9,13,10.3,-3.92,3.07,11.8,1.49,2.94,9.41,-8.62
Cc1c[nH]cc1C(=O)N1CCN(CCc2cccs2)CC1,-4.85,5.13,-6.52,3.29,2.05,-3.67,3.15,5.26,8.43,0.816
CCc1[nH]ncc1C(=O)N1CCCC(n2cccn2)C1 (stereo not given),-3.15,13.3,7.05,-2.21,4.88,7.38,-9.13,4.74,15.4,-7.04
Cn1ncc(C(=O)N2CCCC(n3cccn3)C2)c1C1CC1 (stereo not given),-4.48,10.7,0.531,-3.61,3.1,11.6,8.56,2.63,5.13,-7.06
Fc1ccc(CN2CCCC2c2cncc(-n3ccnc3)n2)cc1 (stereo not given),-2.01,9.33,-0.339,-0.986,0.885,-1.97,3.29,4.23,12.5,-24.9
COc1ccc(C)cc1C(C)NC(=O)NCCCn1cncn1 (stereo not given),-2.2,18.7,1.49,1.81,1.33,13.5,4.64,6.84,20.5,-10.3
CCN(CC1CCOC1)C(=O)Nc1ccc(N2CCCC2)nc1 (stereo not given),-6.5,12.8,-1.33,5.35,2.87,14.2,10.2,7.18,18.1,-10.3
CCN(Cc1cccc2c1OCO2)C(=O)NC1CC1,-0.28,13,9.18,1.68,-7.17,1.75,3.66,3.92,28.2,-7.71
CCN(C(=O)c1ccc(-n2ncc(C#N)c2N)cc1)C1CCCC1,-1.54,15.6,1.83,-0.187,-5.12,6.67,3.59,-14.7,16.5,-7.19
CC(NC(=O)NCCCn1cncn1)c1ccccc1Cl (stereo not given),0.672,10.7,-2.84,-7.63,3.99,7.72,13.4,3.68,12.8,-11
O=S(=O)(C1CC1)N1CCC2(CC1)CC(Oc1cccnc1)CO2 (stereo not given),-7.74,9.09,4.03,2.43,-3.24,-1.15,-0.725,3.68,0,-0.139
CCCc1c(C(=O)NC2CCCC2)nnn1-c1ccc(OC)cc1,107,17.3,-6.12,0,6.2,8.37,27,-1.06,7.5,-16.8
COCCC(=O)N1C[C@H]2CN(Cc3cccc(C)n3)C(=O)[C@H]2C1,-1.95,3.9,-4.82,-0.563,2.74,0.0858,-13.5,7.73,7.5,-4.73
c1ccc(-n2ncc(CNC3CCc4ncnn4C3)n2)cc1 (stereo not given),-1.79,10.3,0.298,1.03,4.51,3.16,10,1.44,8.43,1.52
Cc1cccc(C(=O)N2CCCN(Cc3cnn(C)c3)CC2)n1,-0.00911,-5.13,4.36,1.6,6.15,-6.74,13.4,-0.478,1.21,-3.37
O=C(c1ccc(OCC2CC2)nc1)N1CCCC(n2ccnc2)C1 (stereo not given),-2.4,12.8,-6.85,2.72,6.97,9.64,5.6,8.13,22.9,-4.73
COC(=O)C1CCN(C(=O)c2ccc(NS(C)(=O)=O)c(C)c2)CC1,-3.21,-5.41,-1.94,-2.04,-0.35,10.3,-0.596,3.72,0,0.629
O=C(CCC1CCN(Cc2ncc[nH]2)CC1)Nc1ccccc1Cl,-2.38,-5.41,-2.45,-0.291,-2.45,8.56,0.831,-0.532,0,4.74
